From the supplement of paper PMC10849652
About 7,900 targets were measured; listed, in parts, are those with a hit and a random draw of the rest. About 0.6% of all pairs of compound and target were hits. Values without a mark were called inactive.

compound: CC1=C2C(=CC=C1)N=C(N(C2=O)C3=CC=CC=C3C)CN4C=NC5=C(N=CN=C54)N; assay: log2 fold change, soluble protein after heating vs DMSO (PISA); higher = thermal stabilisation; K562 cells, 10 uM, 30 min; active = over 0.2 and 3.5 SD of the protein, either way, in both replicates (recomputed)
How it was run: (§1)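 Thermal stability values are relative to control samples and come from duplicates. They are expressed as log2 fold changes. For measurement, K562 cells (2×10^6 cells/mL) received 10 μM compound for 30 min, and aliquots were heated for 3 min over 48°C-58°C, pooled, and extracted at 4°C in PBS with 0.5% NP-40. Soluble protein, the supernatant after 21,000xg for 90 min, was quantified by TMTpro 16plex LC-MS/MS with equalised channel sums.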

Chain of UniProt Q8IWV8 (Q8IWV8 whole entry, looked up): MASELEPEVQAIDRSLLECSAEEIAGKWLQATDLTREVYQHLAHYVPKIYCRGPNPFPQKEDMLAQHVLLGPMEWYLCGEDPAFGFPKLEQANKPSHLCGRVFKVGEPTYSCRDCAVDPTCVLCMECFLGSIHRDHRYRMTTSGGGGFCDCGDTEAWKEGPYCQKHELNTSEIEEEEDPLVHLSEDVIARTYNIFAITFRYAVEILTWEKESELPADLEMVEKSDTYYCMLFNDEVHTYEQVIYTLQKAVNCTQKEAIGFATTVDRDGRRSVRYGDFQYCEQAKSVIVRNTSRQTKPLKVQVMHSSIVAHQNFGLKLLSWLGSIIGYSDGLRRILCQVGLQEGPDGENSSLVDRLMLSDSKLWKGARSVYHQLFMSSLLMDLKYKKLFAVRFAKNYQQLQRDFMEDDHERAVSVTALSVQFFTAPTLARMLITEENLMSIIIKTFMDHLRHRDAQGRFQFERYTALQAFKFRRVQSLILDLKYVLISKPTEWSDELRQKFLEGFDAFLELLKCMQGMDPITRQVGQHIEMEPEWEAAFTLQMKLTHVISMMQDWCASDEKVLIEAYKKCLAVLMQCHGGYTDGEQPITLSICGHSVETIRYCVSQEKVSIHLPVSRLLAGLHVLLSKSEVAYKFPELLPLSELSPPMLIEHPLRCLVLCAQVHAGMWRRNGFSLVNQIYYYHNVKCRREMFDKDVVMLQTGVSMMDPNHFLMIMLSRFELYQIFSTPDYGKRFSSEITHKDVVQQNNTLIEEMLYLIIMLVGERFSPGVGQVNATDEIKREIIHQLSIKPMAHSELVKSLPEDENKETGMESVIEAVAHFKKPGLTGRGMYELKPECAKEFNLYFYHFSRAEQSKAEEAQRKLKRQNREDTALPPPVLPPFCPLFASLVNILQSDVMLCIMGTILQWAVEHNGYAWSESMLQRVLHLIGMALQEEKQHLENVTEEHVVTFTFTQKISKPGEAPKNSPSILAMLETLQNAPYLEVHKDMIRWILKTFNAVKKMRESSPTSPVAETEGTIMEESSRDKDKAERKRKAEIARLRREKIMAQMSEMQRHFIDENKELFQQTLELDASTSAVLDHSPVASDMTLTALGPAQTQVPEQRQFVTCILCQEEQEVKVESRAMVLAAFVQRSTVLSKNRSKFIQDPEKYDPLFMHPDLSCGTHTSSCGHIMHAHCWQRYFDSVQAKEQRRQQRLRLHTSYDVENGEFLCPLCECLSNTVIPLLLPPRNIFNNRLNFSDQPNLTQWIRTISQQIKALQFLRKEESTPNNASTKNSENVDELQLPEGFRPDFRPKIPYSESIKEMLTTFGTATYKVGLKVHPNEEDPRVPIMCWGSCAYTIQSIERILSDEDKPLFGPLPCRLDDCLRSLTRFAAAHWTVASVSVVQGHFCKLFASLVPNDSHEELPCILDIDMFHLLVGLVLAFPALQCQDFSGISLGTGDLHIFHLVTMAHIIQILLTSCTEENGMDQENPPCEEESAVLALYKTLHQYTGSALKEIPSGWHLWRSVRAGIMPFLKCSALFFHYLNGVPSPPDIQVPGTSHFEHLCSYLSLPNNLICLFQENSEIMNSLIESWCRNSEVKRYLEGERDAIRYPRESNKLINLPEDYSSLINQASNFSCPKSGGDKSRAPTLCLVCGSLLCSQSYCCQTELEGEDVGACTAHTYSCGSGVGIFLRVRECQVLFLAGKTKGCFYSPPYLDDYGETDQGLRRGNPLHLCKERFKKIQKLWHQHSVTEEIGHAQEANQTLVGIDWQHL
Chain of UniProt Q9UL33 (Q9UL33 whole entry, looked up): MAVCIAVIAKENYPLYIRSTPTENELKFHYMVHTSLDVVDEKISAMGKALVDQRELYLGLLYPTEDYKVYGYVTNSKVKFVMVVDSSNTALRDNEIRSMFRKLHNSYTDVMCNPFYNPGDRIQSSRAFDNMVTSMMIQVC
Chain of UniProt Q9C037 (Q9C037 whole entry, looked up): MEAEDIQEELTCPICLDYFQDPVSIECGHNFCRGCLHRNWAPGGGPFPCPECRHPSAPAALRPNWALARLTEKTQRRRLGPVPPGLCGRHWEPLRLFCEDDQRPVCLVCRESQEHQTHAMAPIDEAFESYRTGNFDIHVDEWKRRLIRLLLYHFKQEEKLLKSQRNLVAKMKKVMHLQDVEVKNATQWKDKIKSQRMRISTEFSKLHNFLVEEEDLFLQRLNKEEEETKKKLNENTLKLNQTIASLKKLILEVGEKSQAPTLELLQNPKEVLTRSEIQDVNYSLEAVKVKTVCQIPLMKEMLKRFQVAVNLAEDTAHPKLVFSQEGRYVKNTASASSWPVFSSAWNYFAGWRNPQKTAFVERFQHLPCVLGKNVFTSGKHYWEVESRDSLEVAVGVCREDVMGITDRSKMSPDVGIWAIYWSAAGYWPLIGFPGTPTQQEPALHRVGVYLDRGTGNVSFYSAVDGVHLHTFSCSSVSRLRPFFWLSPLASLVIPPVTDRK
Chain of UniProt Q5TAX3 (Q5TAX3 whole entry, looked up): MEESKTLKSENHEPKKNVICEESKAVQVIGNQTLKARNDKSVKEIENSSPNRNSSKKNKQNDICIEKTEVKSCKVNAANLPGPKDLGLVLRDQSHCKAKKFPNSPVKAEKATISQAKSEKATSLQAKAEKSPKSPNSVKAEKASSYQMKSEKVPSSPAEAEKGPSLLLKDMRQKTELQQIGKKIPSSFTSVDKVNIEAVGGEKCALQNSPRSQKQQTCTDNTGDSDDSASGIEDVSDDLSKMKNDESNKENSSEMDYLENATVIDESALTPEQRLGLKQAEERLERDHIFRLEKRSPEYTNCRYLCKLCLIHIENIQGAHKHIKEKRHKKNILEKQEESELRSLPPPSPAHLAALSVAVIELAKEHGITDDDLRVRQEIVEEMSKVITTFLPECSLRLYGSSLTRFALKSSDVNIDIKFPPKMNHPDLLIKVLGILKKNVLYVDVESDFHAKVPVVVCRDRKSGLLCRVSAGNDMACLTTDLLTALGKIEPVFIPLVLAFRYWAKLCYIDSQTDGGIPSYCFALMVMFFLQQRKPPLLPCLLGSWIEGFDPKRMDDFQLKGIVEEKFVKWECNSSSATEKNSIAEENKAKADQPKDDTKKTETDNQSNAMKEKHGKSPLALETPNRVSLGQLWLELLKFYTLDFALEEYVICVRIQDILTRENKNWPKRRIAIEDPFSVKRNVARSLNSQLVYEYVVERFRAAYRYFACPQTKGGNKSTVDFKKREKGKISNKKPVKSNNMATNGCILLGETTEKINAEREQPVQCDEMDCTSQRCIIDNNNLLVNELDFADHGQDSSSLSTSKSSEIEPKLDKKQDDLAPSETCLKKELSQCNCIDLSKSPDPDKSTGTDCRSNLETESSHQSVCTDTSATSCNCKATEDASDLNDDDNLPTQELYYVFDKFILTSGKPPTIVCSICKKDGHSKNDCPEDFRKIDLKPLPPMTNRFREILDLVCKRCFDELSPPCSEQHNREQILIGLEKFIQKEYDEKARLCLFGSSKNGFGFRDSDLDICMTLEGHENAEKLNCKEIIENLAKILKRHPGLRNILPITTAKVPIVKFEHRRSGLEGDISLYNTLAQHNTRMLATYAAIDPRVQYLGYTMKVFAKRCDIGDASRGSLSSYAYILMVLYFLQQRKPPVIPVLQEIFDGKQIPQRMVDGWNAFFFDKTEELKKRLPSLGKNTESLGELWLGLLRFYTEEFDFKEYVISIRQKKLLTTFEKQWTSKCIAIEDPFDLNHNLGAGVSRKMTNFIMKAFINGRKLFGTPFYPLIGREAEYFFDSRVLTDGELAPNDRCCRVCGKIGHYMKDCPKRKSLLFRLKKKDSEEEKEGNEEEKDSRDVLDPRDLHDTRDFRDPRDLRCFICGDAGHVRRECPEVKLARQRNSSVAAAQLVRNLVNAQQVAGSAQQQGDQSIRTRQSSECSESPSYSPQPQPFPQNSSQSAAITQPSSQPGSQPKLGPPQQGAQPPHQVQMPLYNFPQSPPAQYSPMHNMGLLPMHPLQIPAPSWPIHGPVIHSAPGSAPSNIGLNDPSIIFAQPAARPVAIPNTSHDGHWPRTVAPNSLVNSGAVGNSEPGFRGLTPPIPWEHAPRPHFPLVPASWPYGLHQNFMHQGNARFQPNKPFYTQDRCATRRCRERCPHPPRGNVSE
Chain of UniProt O43592 (O43592 whole entry, looked up): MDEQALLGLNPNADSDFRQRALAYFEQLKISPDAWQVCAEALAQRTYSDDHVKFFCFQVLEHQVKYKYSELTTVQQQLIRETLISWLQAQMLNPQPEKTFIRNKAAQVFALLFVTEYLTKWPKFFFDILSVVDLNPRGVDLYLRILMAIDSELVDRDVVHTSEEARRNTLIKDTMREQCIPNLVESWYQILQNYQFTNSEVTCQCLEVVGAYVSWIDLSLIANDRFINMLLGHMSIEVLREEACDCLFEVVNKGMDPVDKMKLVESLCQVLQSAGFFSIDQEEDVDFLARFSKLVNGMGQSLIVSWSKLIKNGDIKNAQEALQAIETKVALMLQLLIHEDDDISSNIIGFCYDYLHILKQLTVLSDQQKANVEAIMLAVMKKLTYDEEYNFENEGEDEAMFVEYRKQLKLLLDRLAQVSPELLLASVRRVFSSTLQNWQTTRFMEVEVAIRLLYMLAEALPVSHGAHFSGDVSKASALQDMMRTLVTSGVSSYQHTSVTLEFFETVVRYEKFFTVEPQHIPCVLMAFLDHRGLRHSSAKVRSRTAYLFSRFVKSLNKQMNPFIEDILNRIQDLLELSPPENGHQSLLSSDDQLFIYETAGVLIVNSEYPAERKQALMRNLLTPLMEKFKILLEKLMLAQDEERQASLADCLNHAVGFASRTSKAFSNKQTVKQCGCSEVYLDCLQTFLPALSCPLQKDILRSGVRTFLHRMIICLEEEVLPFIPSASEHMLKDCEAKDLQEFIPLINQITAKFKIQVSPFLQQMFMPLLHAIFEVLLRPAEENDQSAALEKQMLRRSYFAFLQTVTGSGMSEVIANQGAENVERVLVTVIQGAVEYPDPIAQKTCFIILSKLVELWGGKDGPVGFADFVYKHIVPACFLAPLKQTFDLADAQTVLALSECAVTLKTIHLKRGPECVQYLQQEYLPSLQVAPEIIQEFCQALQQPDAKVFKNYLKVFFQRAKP

Row | Target | log2 fold change
1 | WDR75 (UniProt Q8IWA0) | 0.002
2 | WASHC2C, A0A096LPC5 | 0.008
3 | VDAC1 (UniProt P21796) | -0.024
4 | WDR37 isoform 2 (UniProt Q9Y2I8) | 0.062
5 | TMEM173 (UniProt Q86WV6) | 0.086
6 | WDR62 isoform 4 (UniProt O43379) | 0.031
7 | TRAPPC2L (UniProt Q9UL33) | -0.058
8 | TSG101 (UniProt Q99816) | 0.074
9 | TRIM28 (UniProt Q13263) | 0.017
10 | TUBA4A (UniProt C9JJQ8) | 0
11 | TOMM20 (UniProt Q15388) | 0.028
12 | TMTC3 (UniProt Q6ZXV5) | 0.011
13 | TXNIP (UniProt Q9H3M7) | -0.012
14 | TRMT10A (UniProt Q8TBZ6) | 0.006
15 | TUT4 (UniProt Q5TAX3) | 0.214
16 | WDR41 (UniProt Q9HAD4) | -0.033
17 | TRIM4 (UniProt Q9C037) | 0.254
18 | WDR43 (UniProt Q15061) | 0.009

Row | Target | log2 fold change
19 | WAPL isoform 3 (UniProt Q7Z5K2) | 0.138
20 | TRAPPC6B (UniProt Q86SZ2) | 0.048
21 | TRIP10 (UniProt Q15642) | 0.081
22 | USP15 (UniProt Q9Y4E8) | 0.059
23 | XPOT (UniProt O43592) | 0.083
24 | XRCC6 (UniProt P12956) | 0.114
25 | WASHC3 (UniProt Q9Y3C0) | 0.045
26 | UFD1 isoform 1 (UniProt Q92890) | 0.033
27 | XPNPEP3 (UniProt Q9NQH7) | 0.07
28 | VPS52 (UniProt Q8N1B4) | 0.137
29 | WDR61 (UniProt Q9GZS3) | 0.077
30 | TOM1L1 (UniProt O75674) | 0.034
31 | USP3 (UniProt Q9Y6I4) | 0.036
32 | VPS50 (UniProt Q96JG6) | 0.022
33 | UBR2 (UniProt Q8IWV8) | 0.009
34 | USP14 (UniProt P54578) | 0.046
35 | XPO1 (UniProt O14980) | 0.044
36 | WRB (UniProt O00258) | -0.015

compound: Cc1sc2c(c1C)C(c1ccc(Cl)cc1)=N[C@@H](CC(=O)OC(C)(C)C)c1nnc(C)n1-2; assay: as above
How it was run: as §1

Row | Target | log2 fold change
37 | WDR75 (UniProt Q8IWA0) | 0.304
38 | WASHC2C, A0A096LPC5 | 0.027
39 | VDAC1 (UniProt P21796) | -0.007
40 | WDR37 isoform 2 (UniProt Q9Y2I8) | 0.079
41 | TMEM173 (UniProt Q86WV6) | -0.099
42 | WDR62 isoform 4 (UniProt O43379) | 0.004
43 | TRAPPC2L (UniProt Q9UL33) | -0.063
44 | TSG101 (UniProt Q99816) | -0.015
45 | TRIM28 (UniProt Q13263) | -0.012
46 | TUBA4A (UniProt C9JJQ8) | -0.011
47 | TOMM20 (UniProt Q15388) | 0.006
48 | TMTC3 (UniProt Q6ZXV5) | -0.034
49 | TXNIP (UniProt Q9H3M7) | -0.039
50 | TRMT10A (UniProt Q8TBZ6) | -0.033
51 | TUT4 (UniProt Q5TAX3) | -0.052
52 | WDR41 (UniProt Q9HAD4) | -0.03
53 | TRIM4 (UniProt Q9C037) | -0.04
54 | WDR43 (UniProt Q15061) | -0.009

Row | Target | log2 fold change
55 | WAPL isoform 3 (UniProt Q7Z5K2) | -0.08
56 | TRAPPC6B (UniProt Q86SZ2) | -0.033
57 | TRIP10 (UniProt Q15642) | 0.014
58 | USP15 (UniProt Q9Y4E8) | 0.008
59 | XPOT (UniProt O43592) | -0.002
60 | XRCC6 (UniProt P12956) | -0.022
61 | WASHC3 (UniProt Q9Y3C0) | -0.001
62 | UFD1 isoform 1 (UniProt Q92890) | -0.045
63 | XPNPEP3 (UniProt Q9NQH7) | -0.009
64 | VPS52 (UniProt Q8N1B4) | -0.057
65 | WDR61 (UniProt Q9GZS3) | 0.032
66 | TOM1L1 (UniProt O75674) | 0.009
67 | USP3 (UniProt Q9Y6I4) | -0.061
68 | VPS50 (UniProt Q96JG6) | -0.013
69 | UBR2 (UniProt Q8IWV8) | -0.014
70 | USP14 (UniProt P54578) | -0.028
71 | XPO1 (UniProt O14980) | -0.011
72 | WRB (UniProt O00258) | 0.005
